The source of these data is PubChem BioAssay.

The source made the active and inactive calls. Cut-off read from the data, not from the text of the source, unless noted: active = nuclear beta-catenin stimulation mostly above about 4.2% (no sharp cut-off); inactive = mostly below about 10%.

Assay [1] in a line: stimulators of nuclear beta-catenin in C2C12, primary screen, imaging, WNT3A-conditioned medium, mouse C2C12, NPC library (AID 1117326). Note: reference of the scale not given here. To be noted: stronger effect = higher value.
The nature of assay [2]: stimulators of insulin release from INS-1E, primary screen, cell-based, 5 mM glucose, NPC library (AID 1117329;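 active = compound raises insulin release from rat beta cells at 5 mM glucose, no numeric limit stated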; note: reference of the scale not given here). The conditions noted are these: rat INS-1E insulin secretion, at 10 µM, stronger effect = higher value.
The nature of assay [3]: growth inhibition of GSK3B-pretreated HCT116 cells – cell-based, CellTiter-Glo, 0.2 to 20 µM (AID 1117336;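 active = compounds lowering colon cancer cell viability after pretreatment blocking the GSK3B kinase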). The conditions noted are these: HCT116 viability after GSK3B inhibitor, at 20 µM, stronger effect = higher value. Background: ATP-based viability assays read luminescence as a measure of living cells.
The nature of assay [4]: inhibition of endothelial tube formation, primary screen, imaging, VEGF stimulated, CD31 staining, tube area, NPC library (AID 1117340;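 active = compound that reduces growth-factor-driven endothelial tube area in a mixed cell culture, no cutoff stated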). To be noted: VEGF-stimulated ADSC/ECFC co-culture, at 10 µM, stronger effect = higher value.
A short description of assay [5]: glucagon-like peptide 1 release enhancers, primary assay, NCI-H716 cell line, NPC library (AID 1117341;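 active = compound raises GLP1 secretion from the human gut endocrine cells, with no numeric limit stated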; note: reference of the scale not given here). The conditions noted are these: NCI-H716 cells, at 10 µM, stronger effect = higher value.
Assay [6] in a line: HCT116 colon cancer cell growth inhibition, primary screen, CellTiter-Glo luminescence, NPC library (AID 1117342;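 active = compounds that lower survival of HCT116 colon cancer cells in the luminescence readout, no numeric limit stated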). To be noted: at 20 µM (top of the series).
Assay [7] is described as follows: CellTiter-Glo luminescent readout of SW480 viability loss, NPC library primary (AID 1117343;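 active = compounds that lower viability of the colon cancer cells in the luminescence readout, with no numeric limit stated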). To be noted: CellTiter-Glo luminescence; at 20 µM (top of the series) unless noted.
Assay [8] can be described thus: decreased DLD-1 cellular survival, CellTiter-Glo luminescent readout, NPC compound collection, primary HTS (AID 1117346;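 active = compounds that lower survival of DLD-1 colon cancer cells in the luminescence readout, no cutoff given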). To be noted: DLD-1 viability, CellTiter-Glo luminescence; at 20 µM (top of the series).
The nature of assay [9]: survival rescue of mitochondrial mutant cells in low glucose, primary screen, MELAS cybrids, Rieske KO mouse fibroblasts, CellTiter-Glo (AID 1508586;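 active = mean z-score across replicates of 1.96 or higher in either the MELAS or the Rieske mutant cell line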;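 note: z relative to plate mean and SD of compound and empty wells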).
For assay [10], the target named is NAD(+) hydrolase SARM1 (Homo sapiens) (UniProt Q6SZW1). Description: SARM1 TIR NADase inhibitors, cell lysate, NAD-Glo luminescence (AID 1508614;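 active = compound whose remaining NAD level is above about 45 nM, limit read from the data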;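 note: higher remaining NAD means stronger inhibition of SARM1 NADase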). To be noted: SAM-TIR HEK293T lysate NADase, at 1 µM, stronger effect = higher value.
Chain of NAD(+) hydrolase SARM1 (Homo sapiens) (Q6SZW1 whole entry, looked up): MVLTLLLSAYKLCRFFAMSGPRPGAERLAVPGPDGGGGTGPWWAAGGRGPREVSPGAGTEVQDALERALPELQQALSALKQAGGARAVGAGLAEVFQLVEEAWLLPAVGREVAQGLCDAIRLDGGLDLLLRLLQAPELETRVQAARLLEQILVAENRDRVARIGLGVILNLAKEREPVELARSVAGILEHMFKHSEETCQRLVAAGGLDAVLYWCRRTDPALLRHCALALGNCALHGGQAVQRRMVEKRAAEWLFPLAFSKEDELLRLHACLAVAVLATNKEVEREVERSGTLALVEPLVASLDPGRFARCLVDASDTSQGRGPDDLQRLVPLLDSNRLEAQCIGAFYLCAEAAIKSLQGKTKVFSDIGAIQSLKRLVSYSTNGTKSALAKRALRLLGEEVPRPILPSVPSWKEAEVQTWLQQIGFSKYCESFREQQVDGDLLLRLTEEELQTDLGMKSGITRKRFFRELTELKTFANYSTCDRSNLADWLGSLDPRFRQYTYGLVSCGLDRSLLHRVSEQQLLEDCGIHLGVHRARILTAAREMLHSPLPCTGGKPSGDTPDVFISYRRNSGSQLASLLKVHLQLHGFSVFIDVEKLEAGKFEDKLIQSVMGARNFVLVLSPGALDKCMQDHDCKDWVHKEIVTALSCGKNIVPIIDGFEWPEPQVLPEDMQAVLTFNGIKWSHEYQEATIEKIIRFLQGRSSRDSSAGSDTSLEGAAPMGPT
The mark [11] stands for this setting: MELAS cybrid survival, CellTiter-Glo 48 h, stronger effect = higher value.
Where [12] appears, read: Rieske KO mouse fibroblast survival, CellTiter-Glo 72 h.

As for `CCN(CC)C(=O)Nc1ccc(OCC(O)CNC(C)(C)C)c(C(C)=O)c1` (centres undefined), the nuclear beta-catenin stimulation in [1] (at 10 µM) was -1.9% (inactive); in [1] (stimulation, at 2 µM), -0.3%. Moreover, the insulin secretion stimulation in assay [2] was 9.4% (inactive). In assay [3], the viability decrease is 0.3% (inactive). For the same molecule, the tube area decrease in assay [4] was -7.8% (inactive). The GLP1 secretion stimulation in assay [5] is -4.8% (inactive). Besides, the inhibition of viability in assay [6] is 12% (inactive). Further, the viability decrease (inhibition) in [7] was 4.9% (inactive); in assay [8] it was -3.6% (inactive). Also, the results for the z-score in assay [9] (setting [11]) and in assay [9] (setting [12]) were 1.68 (inactive) and 0.098, respectively.
Regarding `Cc1cccn2c(=O)c(-c3nnn[nH]3)cnc12`, the nuclear beta-catenin stimulation in assay [1] (at 10 µM) is 3% (inactive); in assay [1] (stimulation, at 2 µM), 1.7%. In addition, the insulin secretion stimulation in assay [2] is -1.3% (inactive). The viability decrease in assay [3] is 2.1% (inactive). Also, in [4], the tube area decrease is -6.7% (inactive). Further, the GLP1 secretion stimulation in assay [5] is 3.6% (inactive). Moreover, the inhibition of viability in assay [6] was 13.5% (inactive). Besides, the values for the viability decrease (inhibition) in assay [7] and in assay [8] were 8.4% (inactive) and -1.9% (inactive), respectively. Further, the z-score in assay [9] (setting [11]) is 0.721 (inactive); in assay [9] (setting [12]), -0.0743.
With `CCOc1ccccc1C(N)=O`, the nuclear beta-catenin stimulation in assay [1] (at 10 µM) was 0.9% (inactive); in assay [1] (stimulation, at 2 µM) it was 1.6%. Further, the insulin secretion stimulation in assay [2] was -1.8% (inactive). Further, the viability decrease in assay [3] is -5.85% (inactive). For the same molecule, the tube area decrease in assay [4] is -6.8% (inactive). For the same molecule, the GLP1 secretion stimulation in [5] was 1.9% (inactive). The inhibition of viability in [6] was 22.9% (inactive). Further, the viability decrease (inhibition) is 31.4% (inactive) in assay [7] and -1.45% (inactive) in [8]. Besides, the remaining NAD in assay [10] was 10 nM (inactive).
With `CC[C@H](C)[C@H](N)C(=O)O`, the nuclear beta-catenin stimulation is 2.1% (inactive) in assay [1] (at 10 µM) and 4.3% in [1] (stimulation, at 2 µM). Moreover, in assay [2], the insulin secretion stimulation was -0.7% (inactive). In addition, the viability decrease in [3] was -17.5% (inactive). For the same molecule, in [4], the tube area decrease was 27% (inactive). For the same molecule, the GLP1 secretion stimulation in [5] is -0.4% (inactive). The inhibition of viability in [6] is -13.2% (inactive). Also, the viability decrease (inhibition) in assay [7] was 0.9% (inactive); in [8], -7.9% (inactive). Further, in assay [10], the remaining NAD is 10 nM (inactive).
Consider `NC(=O)N[C@@H](CCC(=O)O)C(=O)O`, for which the nuclear beta-catenin stimulation in assay [1] (at 10 µM) is -0.1% (inactive); in [1] (stimulation, at 2 µM) it was -1%. Also, in [2], the insulin secretion stimulation was 0.3% (inactive). Also, the viability decrease in assay [3] is 11.1% (inactive). For the same molecule, the tube area decrease in [4] was -22.3% (inactive). Moreover, the GLP1 secretion stimulation in assay [5] is -2.5% (inactive). Moreover, the inhibition of viability in assay [6] was 4.1% (inactive). Further, the viability decrease (inhibition) is -6.5% (inactive) in assay [7] and 1% (inactive) in [8]. Moreover, the remaining NAD in [10] was 10 nM (inactive).
For `Cc1cc(CC(C)CC(C)(C)C)n(O)c(=O)c1` (centres undefined), the nuclear beta-catenin stimulation in assay [1] (at 10 µM) was 43.5% (active); in assay [1] (stimulation, at 2 µM), 50.6%. The insulin secretion stimulation in [2] was 2.2% (inactive). Also, the viability decrease in assay [3] was 94.2% (active). Also, in assay [4], the tube area decrease is 107% (active). For the same molecule, the GLP1 secretion stimulation in [5] is -0.7% (inactive). Further, the inhibition of viability in assay [6] was 67.2% (active). The viability decrease (inhibition) was 95.7% (active) in assay [7] and 91.5% (active) in assay [8]. Further, the remaining NAD in assay [10] is 10 nM (inactive).
On to `C[C@]1(Cn2ccnn2)[C@H](C(=O)O)N2C(=O)C[C@H]2S1(=O)=O`, for which the nuclear beta-catenin stimulation is -1.1% (inactive) in assay [1] (at 10 µM) and 0.1% in assay [1] (stimulation, at 2 µM). For the same molecule, in assay [2], the insulin secretion stimulation is 10.1% (inactive). For the same molecule, the viability decrease in [3] was -2.3% (inactive). In assay [4], the tube area decrease was -6% (inactive). Besides, the GLP1 secretion stimulation in assay [5] was 1.9% (inactive). For the same molecule, the inhibition of viability in assay [6] is 3.3% (inactive). Further, the results for the viability decrease (inhibition) in assay [7] and in [8] were 17.8% (inactive) and -1.5% (inactive), respectively. For the same molecule, the z-score in assay [9] (setting [11]) was -0.126 (inactive); in assay [9] (setting [12]), -0.0503. In addition, the remaining NAD in assay [10] is 10 nM (inactive).
